Measured values: PubChem BioAssay AID1159580 (chemical genetic matrix, 2015)
“And” between values parts separate entries of the source, which are not always exact repeats. Identical values can stand only once. The campaign covered roughly 5,500 compounds. About 2,000 (36%) were called active. Not shown: some 18% with an inconclusive outcome. Cut-off read from the data, not from the text of the source: active = normalized growth mostly below about 0.91 (no sharp cut-off); inconclusive = no clear call, values can overlap the other calls; inactive = mostly above about 0.92. The list shows a part of the results.

Assay: chemical genetic growth profiling, strain panel (AID 1159580);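 note: tested at 20 µM; growth read once vehicle control cultures reached saturation at 30 °C; 1 = growth at the plate median or of vehicle wells; lower values mean less growth of the strain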
Conditions: S. cerevisiae deletion strains, growth OD

Measured: normalized growth

NS(=O)(=O)c1cc2c(cc1C(F)(F)F)NCNS2(=O)=O
inactive: locus YAL013W, strain DEP1, active compounds read low 1.03 | locus YAL021C, strain ccr4, active compounds read low 0.995 | locus YAL026C, strain drs2, active compounds read low 1 | locus YAL030W, strain snc1, active compounds read low 0.995 | locus YBL061C, strain skt5, active compounds read low 0.996 | locus YBR009C, strain hhf1, active compounds read low 0.985 | locus YBR021W, strain FUR4, active compounds read low 1 | locus YBR023C, strain chs3, active compounds read low 0.989 | locus YBR171W, strain sec66, active compounds read low 1.01 | locus YBR229C, strain ROT2, active compounds read low 1.02 | locus YBR231C, strain swc5, active compounds read low 0.975 | locus YBR279W, strain paf1, active compounds read low 0.992 | locus YCL011C, strain gbp2, active compounds read low 0.991 | locus YCL016C, strain dcc1, active compounds read low 0.969 | locus YCL029C, strain bik1, active compounds read low 0.997 | locus YCL061C, strain MRC1, active compounds read low 0.997 | locus YCL069W, strain vba3, active compounds read low 1 | locus YCR088W, strain abp1, active compounds read low 0.999 | locus YDL005C, strain med2, active compounds read low 0.99 | locus YDL035C, strain GPR1, active compounds read low 1.03 | locus YDL040C, strain nat1, active compounds read low 0.996 | locus YDL074C, strain BRE1, active compounds read low 1.01 | locus YDL101C, strain DUN1, active compounds read low 1.02 | locus YDL185W, strain tfp1, active compounds read low 0.997 | locus YDL192W, strain arf1, active compounds read low 0.993 | locus YDR001C, strain nth1, active compounds read low 1 | locus YDR069C, strain doa4, active compounds read low 1.01 | locus YDR101C, strain arx1, active compounds read low 1 | locus YDR137W, strain rgp1, active compounds read low 1.01 | locus YDR159W, strain sac3, active compounds read low 0.966 | locus YDR162C, strain NBP2, active compounds read low 1.02 | locus YDR195W, strain ref2 0.994 | locus YDR297W, strain sur2, active compounds read low 1.01 | locus YDR318W, strain mcm21, active compounds read low 0.986 | locus YDR334W, strain swr1, active compounds read low 1.01 | locus YDR335W, strain msn5, active compounds read low 0.999 | locus YDR388W, active compounds read low 0.998 | locus YDR392W, strain spt3, active compounds read low 0.939 | locus YDR502C, strain sam2, active compounds read low 0.988 | locus YEL003W, strain gim4, active compounds read low 1 | locus YEL037C, strain rad23, active compounds read low 1.02 | locus YEL061C, strain CIN8 (second series), active compounds read low 1.01 | locus YEL061C, strain CIN8, active compounds read low 1.02 | locus YER015W, strain faa2, active compounds read low 0.97 | locus YER016W, strain bim1, active compounds read low 1 | locus YER110C, active compounds read low 0.99 | locus YER111C, strain swi4, active compounds read low 1 | locus YER155C, strain BEM2 (second series), active compounds read low 0.98 | locus YER155C, strain BEM2, active compounds read low 1 | locus YER167W, strain BCK2, active compounds read low 1.01 | locus YFR010W, strain ubp6, active compounds read low 1 | locus YGL078C, strain dbp3, active compounds read low 0.983 | locus YGL086W, strain mad1, active compounds read low 0.99 | locus YGL167C, strain pmr1, active compounds read low 0.998 | locus YGL173C, strain kem1, active compounds read low 0.998 | locus YGL227W, strain vid30, active compounds read low 1 | locus YGL240W, strain doc1, active compounds read low 0.965 | locus YGL248W, strain PDE1, active compounds read low 1.02 | locus YGL253W, strain hxk2, active compounds read low 1.01 | locus YGR135W, strain pre9, active compounds read low 0.974 | locus YGR252W, strain gcn5, active compounds read low 0.922 | locus YHR013C, strain ard1, active compounds read low 0.989 | locus YHR027C, strain rpn1, active compounds read low 1.01 | locus YHR030C, strain SLT2, active compounds read low 1.01 and 0.988 | locus YHR079C, strain IRE1 (second series), active compounds read low 0.998 | locus YHR079C, strain IRE1, active compounds read low 0.984 | locus YHR094C, strain hxt1, active compounds read low 0.993 | locus YHR129C, strain ARP1, active compounds read low 1.02 | locus YHR142W, strain chs7, active compounds read low 1.01 | locus YHR200W, strain rpn10, active compounds read low 0.988 | locus YIL066C, strain RNR3, active compounds read low 1.03 | locus YIL073C, strain SPO22, active compounds read low 1.01 | locus YIL125W, strain kgd1, active compounds read low 0.992 | locus YIR030C, strain dcg1, active compounds read low 0.994 | locus YJL092W, strain hpr5, active compounds read low 1 | locus YJL095W, strain BCK1 (second series), active compounds read low 0.997 | locus YJL095W, strain BCK1, active compounds read low 1.03 and 0.978 | locus YJL115W, strain asf1, active compounds read low 1.01 | locus YJL129C, strain trk1, active compounds read low 1.01 | locus YJL134W, strain LCB3, active compounds read low 1.02 | locus YJL154C, strain vps35, active compounds read low 0.993 | locus YJL164C, strain tpk1, active compounds read low 0.992 | locus YJL166W, strain qcr8, active compounds read low 0.993 | locus YJL168C, strain set2, active compounds read low 0.987 | locus YJL187C, strain SWE1 (second series), active compounds read low 1.02 | locus YJL187C, strain SWE1, active compounds read low 0.994 | locus YJR043C, strain POL32, active compounds read low 1.02 | locus YJR066W, strain TOR1, active compounds read low 0.928 | locus YKL009W, strain mrt4, active compounds read low 1 | locus YKL068W, active compounds read low 1 | locus YKL085W, strain MDH1 (second series), active compounds read low 0.999 | locus YKL085W, strain MDH1, active compounds read low 0.999 | locus YKL160W, strain elf1, active compounds read low 0.986 | locus YKL190W, strain CNB1, active compounds read low 1.02 | locus YKR001C, strain vps1, active compounds read low 1.01 | locus YKR026C, strain gcn3, active compounds read low 0.993 | locus YKR091W, strain srl3, active compounds read low 0.993 | locus YLL001W, strain dnm1, active compounds read low 0.98 | locus YLL026W, active compounds read low 0.994 | locus YLL041C, strain sdh2, active compounds read low 0.997 | locus YLR027C, strain aat2, active compounds read low 1.01 | locus YLR039C, strain RIC1, active compounds read low 1.07 | locus YLR058C, strain SHM2, active compounds read low 1.02 | locus YLR102C, strain apc9, active compounds read low 0.985 | locus YLR113W, strain HOG1, active compounds read low 0.991 | locus YLR221C, strain rsa3, active compounds read low 0.974 | locus YLR258W, strain gsy2, active compounds read low 0.992 | locus YLR262C, strain YPT6 (second series), active compounds read low 1 | locus YLR262C, strain YPT6, active compounds read low 1.03 | locus YLR268W, strain sec22, active compounds read low 0.988 | locus YLR320W, strain mms22, active compounds read low 0.988 | locus YLR330W, strain CHS5, active compounds read low 1.02 | locus YLR342W, strain FKS1 (second series), active compounds read low 1.01 | locus YLR342W, strain FKS1, active compounds read low 1 | locus YLR357W, strain rsc2, active compounds read low 0.971 | locus YLR370C, strain arc18, active compounds read low 0.999 | locus YLR371W, strain rom2, active compounds read low 0.979 | locus YLR384C, strain iki3, active compounds read low 0.988 | locus YLR418C, strain cdc73, active compounds read low 0.967 | locus YML016C, strain PPZ1, active compounds read low 1.02 | locus YML032C, strain rad52, active compounds read low 0.985 | locus YML120C, strain ndi1, active compounds read low 0.983 | locus YML124C, strain tub3, active compounds read low 0.988 | locus YMR058W, strain fet3, active compounds read low 1.01 | locus YMR078C, strain ctf18, active compounds read low 0.997 | locus YMR125W, strain sto1, active compounds read low 0.982 | locus YMR129W, active compounds read low 0.999 | locus YMR205C, strain PFK2, active compounds read low 0.982 | locus YMR223W, strain ubp8, active compounds read low 0.986 | locus YMR231W, strain pep5, active compounds read low 0.998 | locus YMR307W, strain GAS1, active compounds read low 1.01 | locus YNL067W, strain RPL9B, active compounds read low 1.02 | locus YNL071W, strain lat1, active compounds read low 1 | locus YNL153C, strain GIM3, active compounds read low 1.01 | locus YNL183C, strain NPR1, active compounds read low 0.96 | locus YNL209W, strain ssb2, active compounds read low 0.986 | locus YNL233W, strain BNI4, active compounds read low 1.02 | locus YNL248C, strain rpa49, active compounds read low 1 | locus YNL250W, strain rad50, active compounds read low 0.996 | locus YNL271C, strain bni1, active compounds read low 0.999 | locus YNL298W, strain CLA4, active compounds read low 0.983 | locus YNL307C, strain MCK1, active compounds read low 0.988 | locus YNL322C, strain KRE1 (second series), active compounds read low 0.99 | locus YNR049C, strain mso1, active compounds read low 0.996 | locus YNR052C, strain pop2, active compounds read low 0.991 | locus YOL012C, strain htz1 0.725 | locus YOL147C, strain pex11, active compounds read low 0.991 | locus YOR001W, strain rrp6, active compounds read low 1.01 | locus YOR061W, strain CKA2, active compounds read low 1.03 | locus YOR069W, strain VPS5, active compounds read low 1.02 | locus YOR070C, strain gyp1, active compounds read low 0.992 | locus YOR080W, strain dia2, active compounds read low 0.99 | locus YOR083W, strain WHI5, active compounds read low 1.04 | locus YOR106W, strain vam3, active compounds read low 0.974 | locus YOR136W, strain idh2, active compounds read low 0.991 | locus YOR144C, strain elg1, active compounds read low 0.991 | locus YOR184W, strain ser1, active compounds read low 0.982 | locus YOR231W, strain MKK1, active compounds read low 0.991 | locus YOR265W, strain rbl2, active compounds read low 0.993 | locus YOR270C, strain vph1, active compounds read low 1.03 | locus YOR290C, strain snf2, active compounds read low 0.935 | locus YOR316C, strain cot1, active compounds read low 0.997 | locus YPL051W, strain arl3, active compounds read low 0.98 | locus YPL055C, strain LGE1, active compounds read low 1.02 | locus YPL078C, strain atp4, active compounds read low 1 | locus YPL106C, strain sse1, active compounds read low 0.966 | locus YPL240C, strain hsp82, active compounds read low 0.994 | locus YPL241C, strain CIN2, active compounds read low 1.02 | locus YPL256C, strain CLN2, active compounds read low 0.976 | locus YPR119W, strain clb2, active compounds read low 0.994 | locus YPR141C, strain kar3, active compounds read low 0.988 | locus YPR163C, strain tif3, active compounds read low 0.995 | locus YPR167C, strain met16, active compounds read low 0.987 | strain wtn01, active compounds read low 0.977
